Here are results for 99 compounds from PubChem BioAssay AID651820 (National Center for Advancing Translational Sciences (NCATS), 2012).

In all, about 340,000 compounds went through this assay and about 12,000 (3.5%) were called active. About 18% were inconclusive and are not listed. What follows is part of a selection rich in actives, with near analogues and random picks from the rest. Where a call stands in place of a potency, no number is given. Unmarked numbers belong to inactive results. The call rests on the fitted dose curve; in most records, active means well fitted inhibition curve with a large enough effect; inconclusive means small, poorly fitted or top-dose-only effect, or another doubt; inactive means no such curve, though single readings can be large or run the other way.
Potency means the concentration at half of the fitted maximal effect.

A short description of this experiment: qHTS Assay for Inhibitors of Hepatitis C Virus (HCV). The settings on record: Huh7.5.1 HCVcc-Cre infection, luciferase reporter, 44 h; series mostly up to 41.8 µM. Put shortly:
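Compounds are dispensed onto cells plated 4 h earlier at 1,000 per well, with HCVcc-Cre virus (about 0.5 moi) added next. Following 44 h of culture, luminescent signal is measured for 15 sec after 15 min with substrate at room temperature.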
For `CCOC(=O)C1=CN(Cc2ccc(Br)cc2)S(=O)(=O)NC1C` (centres undefined), the Potency entry is “inactive”. Consider `CCCSc1nc(NCc2ccco2)c2c3c(sc2n1)COC(C)(CC)C3` (centres undefined), for which the Potency entry was “inactive”. On to `CC(C)c1ccc(NC(=S)NNc2ccc(Cl)c(C(=O)O)c2)cc1`, for which the Potency result was “inactive”. With `C#CCOCCOCCOCCNc1nc(N2CCN(C(=O)Cn3cc(CCCCN)nn3)CC2)nc(N2CCN(C(=O)[C@H](CCCCN)n3cc(CCC(=O)O)nn3)CC2)n1`, the Potency entry is “inactive”. For the compound `CCN(CC)c1ccc(/C=N/NC(=O)CNC(=O)c2cccnc2)cc1`, the Potency entry is “inactive”. On to `C=CCCC(=O)N1C[C@H]2CON(C)[C@H]2C[C@H]1c1cccc(Nc2ccccc2)c1`, for which the activity change, negative = inhibition is -15.5% [at 8.37 µM]. Consider `O=C(NCCCN1CCOCC1)c1cc(-c2ccc(Cl)cc2)on1`, for which the Potency was 11.2 µM (active). The same measure, in the same setting: in the case of `O=C(NCCCN1CCOCC1)c1ccc(N2CCCC2)c([N+](=O)[O-])c1` it was “inactive”; in that of `Cc1cc(=O)[nH]c(SCc2ccc(Cl)cc2)n1`, “inactive”. Consider `Cc1ccccc1-n1nc(C)c2cc(C(=O)NC3CC3)sc21`, for which the Potency result was “inactive”. Same read-out and setting: under `CC[C@]12c3[nH]c4ccc(OC)cc4c3CCN1C(=O)C(CC(=O)NCCN1CCOCC1)C[C@@H]2C(=O)N1CCN(C(=O)C2CC2)CC1` (some centres undefined) stands “inactive”; under `COc1ccc(-c2cc(C(=O)NCCCN3CCCC3=O)c3ccccc3n2)cc1OC`, “inactive”; under `COc1ccc(C2CC(c3cccs3)=NN2C(=O)CCC(=O)O)cc1OC` (centres undefined), “inactive”. Consider `CCOc1ccc(-c2cc(C)[n+](CCN(CC)CC)c(-c3ccc(OCC)cc3)c2)cc1`, for which the Potency is 11.2 µM (active).

In the case of `O=c1[nH]c(=S)[nH]c(O)c1/C=C1\C=Nc2ccccc21`, the Potency entry is “inactive”.

For the compound `O=C(NCCS(=O)(=O)N1CCN(c2ccc(F)cc2)CC1)c1ccc2c(c1)OCO2`, the Potency entry is “inactive”. Turning to `CCOc1ccc(Br)cc1S(=O)(=O)Nc1ccc(S(=O)(=O)Nc2cc(C)on2)cc1`, the Potency result was “inactive”. For the compound `COc1ccc(-c2cc(C(F)(F)F)nc(S(C)(=O)=O)n2)cc1OC`, the Potency was 10 µM (active). As for `CCC1(c2ccccc2)NC(=O)N(CC(=O)Nc2ccccc2C(=O)NC2CCCC2)C1=O` (centres undefined), the Potency entry is “inactive”. Same read-out and setting: under `CCCN(C(=O)COC(=O)CNS(=O)(=O)c1ccc(NC(C)=O)cc1)C1CCS(=O)(=O)C1` (centres undefined) stands “inactive”; under `Cc1nnc(NCCO)c2ccccc12`, “inactive”; under `COc1cccc(C(=O)Nc2ccc(N3CCN(C(=O)c4ccco4)CC3)cc2)c1`, “inactive”. As to `Fc1ccccc1-c1cc2cc3c(cc2cn1)OCO3`, the Potency entry is “inactive”. For the compound `COc1ccc(-c2cc(C(=O)NCCCN3CCOCC3)no2)cc1`, the Potency result was “inactive”. Take `CCOC(=O)C1CCN(c2ccc(C(=O)O)cc2[N+](=O)[O-])CC1`: the Potency result is “inactive”.

Turning to `OCCNc1nc(Nc2ccc(Cl)c(Cl)c2)nc2ccccc12`, the Potency was 10 µM (active). In the case of `Cc1cccc(C)c1Nc1nnc(SCC(=O)NCCCN2CCCC2=O)s1`, the Potency entry is “inactive”. Turning to `CCOc1ccc(-c2c(C)n([O-])c3c([n+]2=O)CCCC3)cc1`, the Potency result is “inactive”. Still for that read-out and setting: in the case of `CN(CC(=O)NCCc1ccc(S(N)(=O)=O)cc1)CC(=O)Nc1ccc(F)c(F)c1F` it was “inactive”; in that of `CC1CCN(CCC(=O)Nc2ccccc2)CC1`, “inactive”.

For the compound `COc1ccc(C2CC(c3cccs3)=NN2c2ccc(F)cc2)cc1OC` (centres undefined), the Potency result was “inactive”. Same read-out and setting: in the case of `COc1ccc(C2CC(c3cccs3)=Nc3ccccc3S2)cc1OC` (centres undefined) it was 11.2 µM (active); in that of `C[C@H](NC(=O)c1ccccc1Cl)C(=O)OCC(=O)N1CCN(c2ccccc2)CC1`, “inactive”.

As for `COCC(C)n1c(SCC(=O)NC2CCCCC2C)nc2ccccc2c1=O` (centres undefined), the Potency result is “inactive”. For the compound `COc1ccc(C(=O)NCc2ccc(Cl)cc2)cc1S(=O)(=O)N1CCCC1`, the Potency result was “inactive”.

On to `CCCc1cc(=O)[nH]c(SCC(=O)c2cc(C)n(CCC)c2C)n1`, for which the Potency entry was “inactive”.

Regarding `Cc1ccc(C(=O)NCCNC(=O)c2cnccn2)cc1`, the Potency result is “inactive”.

Consider `COc1cc(OC)cc(C(=O)NNC(=O)Cc2cccs2)c1`, for which the Potency result is “inactive”.

On to `CCC1([N+](=O)[O-])COC(c2ccc(C)cc2)OC1` (centres undefined), for which the Potency result was “inactive”.

For the compound `COc1ccc(C(=O)NC2CC(C)(C)Cc3c2cnn3-c2ccccc2C)o1` (centres undefined), the Potency result was “inactive”.

On to `CSCCC(NC(=O)c1ccco1)C(=O)Nc1cc(C)ccn1` (centres undefined), for which the Potency entry was “inactive”. `Cc1ccc(C(=O)c2ccc(N3CCN(C)CC3)c([N+](=O)[O-])c2)cc1`: the Potency was 10 µM (active).

Take `CCOc1ncccc1C(=O)NNC(=O)c1cccc(S(=O)(=O)Nc2ccccc2OC)c1`: the Potency entry is “inactive”. Take `CCOC(=O)N1CCN(C(=O)c2cc3c(-c4ccc(Cl)cc4)nn(C)c3s2)CC1`: the Potency result was “inactive”. On to `CCOC(=O)C1=CN(Cc2ccc(Br)cc2)S(=O)(=O)N(C)C1C` (centres undefined), for which the Potency entry is “inactive”. Regarding `CS(=O)(=O)N1CCN(c2ccc(C(=O)NC3C4CC5CC(C4)CC3C5)cc2[N+](=O)[O-])CC1` (centres undefined), the Potency is 11.2 µM (active). As for `O=C(CNc1ccccc1N1CCCC1=O)Nc1cc(Cl)ccc1-n1cncn1`, the Potency entry was “inactive”. The same measure, in the same setting: in the case of `Cc1cc([N+](=O)[O-])c(=O)[nH]c1C` it was “inactive”; in that of `COc1ccc(C(=O)NC2CCCc3c2cnn3-c2cccc(C)c2C)c(OC)n1` (centres undefined), 2.24 µM (active). On to `O=C(Nc1c[nH]c(=O)[nH]c1=O)OCc1ccccc1`, for which the Potency result was “inactive”. On the same count and under the same terms, under `O=S(=O)(Nc1ccc(-n2cnnn2)cc1)c1ccc(Cl)cc1` stands “inactive”; under `CN(C)c1nc(Nc2ccc(Cl)c(Cl)c2)nc(N(C)C)n1`, “inactive”. In the case of `COc1ccc(C)cc1NC(=O)c1cc(-c2ccccc2)nc2c1cnn2C(C)C`, the Potency result is “inactive”. In the case of `COc1cccc(C(=O)Nc2ccc(N3CCCC3)cc2)c1`, the Potency is 11.2 µM (active). As to `O=C1Cc2cc(S(=O)(=O)Nc3cccc(F)c3)ccc2N1`, the Potency entry is “inactive”.

Regarding `CCOc1ccc(-c2nnc3ccc(SC)nn23)cc1`, the Potency result was “inactive”.

Consider `Cc1cc(C(=O)NNC(=O)c2ccccc2O)c(C)o1`, for which the Potency result was “inactive”. As to `O=C(CCN1C(=O)c2ccccc2C1=O)Nc1ccncc1`, the Potency result is “inactive”. In the case of `CC(C)Sc1nc(N)nc2c1ncn2C1OC(CO)C(O)C1O` (centres undefined), the Potency result was “inactive”. On to `CN(C)C(=O)CCc1ccc2c3c([nH]c2c1)[C@]1(C)[C@@H](C(=O)N2CCCCC2)C[C@H](CC(=O)NCCC2=CCCCC2)C(=O)N1CC3`, for which the Potency entry was “inactive”.

For `CN(CCNC(=O)c1cc2c(-c3ccccc3F)nn(C)c2s1)C1CCCCC1`, the Potency is 12.6 µM (active). For the compound `CC(=O)NCC(=O)NC1CCCc2c1cnn2-c1ccccc1F` (centres undefined), the Potency entry is “inactive”.

`CC1CCN(C(=O)CCc2nnc3ccc(NCc4ccco4)nn23)CC1`: the Potency result was “inactive”. Consider `COc1cc(OC)nc(S(C)(=O)=O)n1`, for which the Potency entry was “inactive”. On the same count and under the same terms, under `O=C(CCN1c2ccccc2Sc2ccccc21)Nc1ccccc1` stands 12.6 µM (active); under `Cc1cc(F)ccc1S(=O)(=O)Nc1ccc(C(=O)N(C)Cc2ccco2)cc1`, “inactive”; under `CSCCC(NC(=O)COc1ccccc1)C(=O)OCc1ccc(Cl)cc1` (centres undefined), “inactive”. For the compound `COc1cc(Br)c(-c2sc(Nc3ccccc3)n[n+]2-c2ccccc2)cc1OC`, the Potency result is “inactive”. Consider `Cc1cc(C(=O)NC2CCCc3c2cnn3-c2cccc(C)c2C)c(C)o1` (centres undefined), for which the Potency was 10 µM (active). `Cc1ccc(S(=O)(=O)N2CCN(C(=O)c3cc(S(=O)(=O)N4CCOCC4)ccc3F)CC2)cc1`: the Potency entry was “inactive”. As to `COc1ccc(NC(=O)CCN2CCCC2)c(OC)c1`, the Potency entry is “inactive”. In the case of `O=C(CSc1ncn[nH]1)Nc1ccc(Br)cc1Br`, the Potency result is “inactive”.

Take `Cc1ccc(Nc2nnc(SCc3ccccc3)s2)cc1`: the Potency entry was “inactive”.

`COc1cccc(C(=O)Nc2c3c(nn2-c2cccc(C)c2C)CS(=O)(=O)C3)c1OC`: the Potency entry was “inactive”. Consider `NC(=S)NN=C1CCCC(C(F)(F)F)C1` (centres undefined), for which the Potency result is “inactive”. On the same count and under the same terms, under `Cn1nccc1C(=O)NC1CCCc2c1cnn2-c1ccccc1F` (centres undefined) stands 0.891 µM (active); under `COC(=O)c1cc(Oc2ccc(S(=O)(=O)N3CCOCC3)cc2[N+](=O)[O-])cc(C(=O)OC)c1`, “inactive”.

For the compound `CCOC(=O)[C@H]1[C@H]2COc3cc(OC)ccc3[C@@H]2N2C(=O)CN(Cc3ccc(Cl)cc3)C(=O)[C@@]12C`, the Potency entry is “inactive”.

In the case of `CO[C@H]1[C@@H]2C=CO[C@@H](O[C@H]3O[C@@H](CO)[C@H](O)[C@@H](O)[C@@H]3O)[C@@H]2[C@@]2(CO)O[C@@H]12`, the Potency entry is “inactive”. As to `C=CC1C(OC2OC(CO)C(O)C(O)C2O)OC=C(C(=O)OC)C1CC1CC(=O)CC(CC(=O)CCc2ccc(O)cc2)O1` (centres undefined), the Potency entry is “inactive”. Turning to `Cc1cccc(N2CCN(c3ccc(C(N)=O)cc3[N+](=O)[O-])CC2)c1C`, the Potency result is “inactive”. `Cc1ccc(C)c(NC(=S)NNC(=O)c2csc(C)c2)c1`: the Potency entry was “inactive”. For the compound `Cc1cccc(C(=O)OC(C)C(=O)NC2CCCc3ccccc32)c1O` (centres undefined), the Potency result was “inactive”.

As for `O=C(NC1C2CC3CC(C2)CC1C3)c1ccc(N2CCNCC2)c([N+](=O)[O-])c1` (centres undefined), the Potency entry was “inactive”. With `O=C(CCN1CCCCC1)NCC(=O)Nc1ccc(Br)cc1C(=O)c1ccccc1`, the Potency is 10 µM (active). With `COc1cc(OC)cc(C(=O)NNC(=O)CCOc2ccccc2OC)c1`, the Potency result is “inactive”. Still for that read-out and setting: in the case of `COc1ccc(C(=O)Nc2ccc(N3CCC(C)CC3)cc2)cc1Br` it was “inactive”; in that of `CCCCCCCCNS(=O)(=O)CCNC1CCCCC1`, “inactive”.

Turning to `CCc1ccc(Nc2n[n+](-c3ccccc3)c(-c3cccc(Cl)c3Cl)s2)cc1`, the Potency was 10 µM (active).

Consider `Cc1cc(C(=O)CSc2nc(N)cc(=O)[nH]2)c(C)n1CCc1ccc(Cl)cc1`, for which the Potency was 11.2 µM (active).

On to `Cc1ccc(C)c(NC(=S)NNC(=S)Nc2ccc(C(C)C)cc2)c1`, for which the Potency was 5.62 µM (active). `CC1(C)Cc2c(cnn2-c2cccc(F)c2)C(NC(=O)c2cc[n+]([O-])cc2)C1` (centres undefined): the Potency result is “inactive”.

For the compound `CCN(CC)c1ccc(/C=N/NC(=O)c2cnccn2)c(O)c1`, the Potency is 3.55 µM (active). For the compound `CN1CCc2c(sc3c2c(NCc2ccco2)nc2nnnn23)C1`, the Potency was 10 µM (active). In the case of `O=C(COC(=O)c1cnccn1)Nc1ccc(Cl)cc1C(F)(F)F`, the Potency entry was “inactive”.

Consider `COC(=O)C1=CO[C@@H](O[C@@H]2O[C@H](CO)[C@@H](O)[C@H](O)[C@H]2O)C2C1C[C@H](O)[C@@H]2C` (some centres undefined), for which the Potency was 2.51 µM (active). Turning to `O=C(COC(=O)c1ccc(O)cc1O)c1ccc2c(c1)OCCO2`, the Potency result is “inactive”. `Cc1ccc(NC(=O)c2nc[nH]c2C(=O)N2CCCCC2)c(C(=O)c2ccccc2)c1`: the Potency result was “inactive”.

Take `O=C(NCCCN1CCOCC1)c1cc(-c2cccc(O)c2)on1`: the Potency entry is “inactive”.
